A short description of assay [1]: TOX21_PR_LUC_Followup_Agonist_viability: Viability Assessment in the Tox21 HEK293 Progesterone Receptor (PR) Agonism Luciferase Follow-Up Assay (AID 2283941).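 Further: loss of signal means cytotoxicity so actives lower viability.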 An outline of the steps: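 Multiplexed viability endpoint of the PR agonist luciferase follow-up: HEK293-PR-A-luc cells treated 16 h at 37C, with viability scored as decrease in CellTiter-Glo ATP signal.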

Assay [2] can be described thus: CCTE_Harrill_HTTr_Viability_DMEM_6hr: (Pilot) CCTE's 6-hour Cell Viability Assessment for the High-Throughput Transcriptomics (HTTr) Platform, in MCF-7 cells cultured in DMEM + 10% fetal bovine serum, Harrill Lab (AID 2283973; active means hit-call score of the fitted dose curve at least 0.9, where 1 is the maximum; inactive means score below 0.9). An outline of the steps:
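Propidium iodide uptake imaged by high-content analysis after six hours of chemical treatment in an eight-concentration series. Cells: MCF-7 grown in DMEM with 10% fetal bovine serum; DMSO as baseline.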

Assay [3] can be described thus: CCTE_Harrill_HTTr_Viability_DMEM_12hr: (Pilot) CCTE's 12-hour Cell Viability Assessment for the High-Throughput Transcriptomics (HTTr) Platform, in MCF-7 cells cultured in DMEM + 10% fetal bovine serum, Harrill Lab (AID 2283974; active means hit-call score of the fitted dose curve at least 0.9, where 1 is the maximum; inactive means score below 0.9). An outline of the steps:
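Propidium iodide dye exclusion imaged by high-content microscopy after 12 h chemical exposure (eight concentrations) of MCF-7 cells grown in DMEM plus 10% FBS; values fitted in both directions relative to DMSO.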

Assay [4] can be described thus: CCTE_Harrill_HTTr_Viability_DMEM_24hr: (Pilot) CCTE's 24-hour Cell Viability Assessment for the High-Throughput Transcriptomics (HTTr) Platform, in MCF-7 cells cultured in DMEM + 10% fetal bovine serum, Harrill Lab (AID 2283975; active means hit-call score of the fitted dose curve at least 0.9, where 1 is the maximum; inactive means score below 0.9). An outline of the steps:
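Pilot study: propidium iodide dye exclusion, imaged by high content microscopy, after 24 h compound exposure (eight concentrations) in MCF-7 cultured in DMEM + 10% fetal bovine serum; DMSO served as negative control and baseline.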

Assay [5] in a line: CCTE_Harrill_HTTr_Viability_PRF_DMEM_6hr: (Pilot) CCTE's 6-hour Cell Viability Assessment for the High-Throughput Transcriptomics (HTTr) Platform, in MCF-7 cells cultured phenol red-free DMEM + 10% charcoal-stripped fetal bovine serum, Harrill Lab (AID 2283976; active means hit-call score of the fitted dose curve at least 0.9, where 1 is the maximum; inactive means score below 0.9). In a few lines: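 Membrane integrity by high-content imaging of propidium iodide uptake, six hours after dosing with eight concentrations. Cells: MCF-7 grown in phenol red-free DMEM plus 10% charcoal-stripped serum; DMSO serves as baseline for bidirectional fits.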

Assay [6] is described as follows: CCTE_Harrill_HTTr_Viability_PRF_DMEM_12hr: (Pilot) CCTE's 12-hour Cell Viability Assessment for the High-Throughput Transcriptomics (HTTr) Platform, in MCF-7 cells cultured in phenol red-free DMEM + 10% charcoal-stripped fetal bovine serum, Harrill Lab (AID 2283977; active means hit-call score of the fitted dose curve at least 0.9, where 1 is the maximum; inactive means score below 0.9). In a few lines: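 Membrane integrity was scored via propidium iodide dye exclusion imaging, fitted in both directions relative to DMSO. Compounds ran as eight-point dilutions for 12 hours on MCF-7 grown in phenol red-free DMEM plus 10% charcoal-stripped serum.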

A short description of assay [7]: CCTE_Harrill_HTTr_Viability_PRF_DMEM_24hr: (Pilot) CCTE's 24-hour Cell Viability Assessment for the High-Throughput Transcriptomics (HTTr) Platform, in MCF-7 cells cultured in phenol red-free DMEM + 10% charcoal-stripped fetal bovine serum, Harrill Lab (AID 2283980; active means hit-call score of the fitted dose curve at least 0.9, where 1 is the maximum; inactive means score below 0.9). In a few lines:
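Propidium iodide exclusion imaged at 24 h after dosing scores viability; cells were MCF-7 grown in phenol red-free DMEM plus 10% charcoal-stripped serum, tested in eight concentrations, fitted in both directions against DMSO.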

Assay [8] is described as follows: CCTE_Harrill_HTTr_Apoptosis_DMEM_6hr: (Pilot) CCTE's 6-hour Apoptosis Assessment for the High-Throughput Transcriptomics (HTTr) Platform, in MCF-7 cells cultured in DMEM + 10% fetal bovine serum, Harrill Lab (AID 2283981; active means hit-call score of the fitted dose curve at least 0.9, where 1 is the maximum; inactive means score below 0.9). An outline of the steps:
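MCF-7 cells grown in DMEM + 10% FBS were exposed for 6 hours to an eight-point dilution series. CellEvent Caspase 3/7 Green signal was imaged; activity fitted bidirectionally against DMSO.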

The target in assay [9] is Thyroid hormone receptor alpha (Rattus norvegicus) + Thyroid hormone receptor beta (Rattus norvegicus) (UniProt P18113+P63059). Nature of the assay: TOX21_TR_LUC_GH3_Antagonist_Followup: Tox21 GH3 Thyroid Hormone Receptor Antagonism Luciferase Follow-Up Assay (AID 2283942). In a few lines:
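Luminescence read-out (ONE-Glo, 30 min at room temperature) in GH3 reporter cells challenged with 1.0 nM T3 final. Compounds ran at 92 uM to 5nM over 15 concentrations for 24 h; DMSO served as negative control and baseline.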

For assay [10], the target named is THRA (gene 7067) (UniProt P10827). Nature of the assay: TOX21_TRA_COA_Antagonist_Followup_ratio: Tox21 Thyroid Hormone Receptor alpha Antagonism through Coactivator Recruitment Follow-Up Assay, Ratio (AID 2283953). An outline of the steps:
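GST-TRα LBD 2.5 nM, BSA 0.10%, + cpd; then FITC-SRC-2 peptide 200 nM + Tb-anti-GST Ab 2 nM. TR-FRET ratio 520/495 nm. Norm: DMSO = 0%, T3 = 100%.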

The target of assay [11] is THRB (gene 7068) (UniProt P10828). Nature of the assay: TOX21_TRB_BLA_Antagonist_Followup_ratio: Tox21 Thyroid Hormone Receptor beta Antagonism Beta-lactamase (BLA) Follow-Up Assay, Ratio (AID 2283958). In a few lines:
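Cells were plated and allowed to attach for 5 h, then dosed with compounds in DMSO at 11 concentrations for 18 h at 37C. Beta-lactamase reporter activity was measured via CCF4-AM FRET as the 460:530 nm ratio.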

Assay [12] can be described thus: TOX21_TRB_BLA_Antagonist_Followup_viability: Viability Assessment in the Tox21 Thyroid Hormone Receptor beta Antagonism Beta-lactamase (BLA) Follow-Up Assay (AID 2283961). In a few lines:
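Viability read as CellTiter-Glo ATP luminescence (loss of signal = cytotoxicity) in the same plates as the TRβ-bla readout. TRβ-LBD/GAL4 UAS-bla HEK293T cells were exposed to compounds, 11 concentrations in triplicate, for 18 h at 37C/5% CO2.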

The target of assay [13] is THRB (gene 7068) (UniProt P10828). Nature of the assay: TOX21_TRB_COA_Antagonist_Followup_ratio: Tox21 Thyroid Hormone Receptor beta Antagonism through Coactivator Recruitment Follow-Up Assay, Ratio (AID 2283967). In a few lines:
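GST-TRb LBD 5.0 nM + 0.10% BSA, compound added; fluorescein-SRC-2 peptide 200 nM, Tb-anti-GST Ab 2 nM. TR-FRET, ex 340 / em 520:495 ratio. Norm: DMSO 0%, T3 100%.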

The target of assay [14] is Retinoic acid receptor RXR-alpha (Homo sapiens) (UniProt P19793). Nature of the assay: TOX21_TR_RXR_BLA_Antagonist_Followup_ratio: Tox21 Thyroid Hormone Receptor beta Retinoid X Receptor alpha (RXRa) Antagonism Beta-lactamase (BLA) Follow-Up Assay, Ratio (AID 2283972). In a few lines: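 Beta-lactamase reporter readout as cleaved/uncleaved substrate ratio (460:530 nm) after 2 h substrate loading at room temperature. GAL4-RXRa bla HEK293T cells were exposed 16 h at 37C to 11-point compound series; loss of signal scored against DMSO baseline.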

A short description of assay [15]: TOX21_TR_RXR_BLA_Antagonist_Followup_viability: Viability Assessment in the Tox21 Thyroid Hormone Receptor beta Retinoid X Receptor alpha (RXRa) Antagonism Beta-lactamase (BLA) Follow-Up Assay (AID 2283979). An outline of the steps: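 RXRa-bla HEK293T cells (2,500/well, phenol red-free DMEM, 2% charcoal-stripped FBS) were attached 5 h, then exposed to compounds at 11 concentrations in triplicate for 16 h at 37C. Viability measured by CellTiter-Glo ATP luminescence, bidirectional fitting versus DMSO.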

Assay [16] deals with THRA (gene 7067) (UniProt P10827). Nature of the assay: TOX21_TRA_COA_Agonist_Followup_ratio: Tox21 Thyroid Hormone Receptor alpha Agonism through Coactivator Recruitment Follow-Up Assay, Ratio (AID 2283948; active means hit-call score of the fitted dose curve at least 0.9, where 1 is the maximum; inactive means score below 0.9). In a few lines: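 GST-TRa LBD 2.5 nM + 0.10% BSA + cpd; add fluorescein-SRC-2 200 nM, Tb-anti-GST 2 nM. TR-FRET ex 340, em 520/495 ratio. Norm: DMSO 0%, T3 100%; gain-of-signal fit.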

A short description of assay [17]: TOX21_TRB_BLA_Agonist_Followup_viability: Viability Assessment in the Tox21 Thyroid Hormone Receptor beta Agonism Beta-lactamase (BLA) Follow-Up Assay (AID 2283956). An outline of the steps:
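Viability was read as CellTiter-Glo luminescence in the same wells as the TRb-bla agonist read-out. HEK293T GAL4-TRb LBD cells were treated for 18 h (37C, 5% CO2) at 11 concentrations in triplicate. Fits were bidirectional versus DMSO baseline.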

Assay [18] concerns the target THRB (gene 7068) (UniProt P10828). Nature of the assay: TOX21_TRB_COA_Agonist_Followup_ratio: Tox21 Thyroid Hormone Receptor beta Agonism through Coactivator Recruitment Follow-Up Assay, Ratio (AID 2283963; active means hit-call score of the fitted dose curve at least 0.9, where 1 is the maximum; inactive means score below 0.9). An outline of the steps:
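First, the GST-fused TRβ ligand-binding domain (5.0 nM) was incubated with test compound in 0.10% BSA. Next, fluorescein-tagged SRC-2 peptide (200 nM) and terbium anti-GST antibody (2 nM) were added. Finally, TR-FRET emission ratios were normalized against DMSO and T3 controls.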

Assay [19] has as its target Retinoic acid receptor RXR-alpha (Homo sapiens) (UniProt P19793). Nature of the assay: TOX21_TR_RXR_BLA_Agonist_Followup_ratio: Tox21 Thyroid Hormone Receptor beta Retinoid X Receptor alpha (RXRa) Agonism Beta-lactamase (BLA) Follow-Up Assay, Ratio (AID 2283968). In a few lines: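 Cells were first allowed to attach for 5 h, after which compounds in DMSO were pinned at 11 concentrations and incubated 16 h at 37C. LiveBLAzer CCF4-AM substrate was then added for 2 h at room temperature before reading 460 and 530 nm fluorescence.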

A short description of assay [20]: TOX21_TR_RXR_BLA_Agonist_Followup_viability: Viability Assessment in the Tox21 Thyroid Hormone Receptor beta Retinoid X Receptor alpha (RXRa) Agonism Beta-lactamase (BLA) Follow-Up Assay (AID 2283970). In a few lines: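 Viability counter-screen run alongside the RXRa bla follow-up: HEK293T reporter cells were treated for 16h at 37C in stripped-serum medium, then ATP was quantified by luciferase-coupled CellTiter-Glo. Decreased signal relative to DMSO marked cytotoxicity.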

Results filed as inconclusive are left out. Activity calls are given as the source filed them. How the source made its calls, unless noted: active means hit-call score of the fitted dose curve at least 0.9, where 1 is the maximum; inconclusive means response in the unintended direction; inactive means score below 0.9.

The text below walks through data of PubChem BioAssay (EPA / NIEHS).

Sequence of THRB (gene 7068) (P10828 whole entry, looked up, the tested form may be a part): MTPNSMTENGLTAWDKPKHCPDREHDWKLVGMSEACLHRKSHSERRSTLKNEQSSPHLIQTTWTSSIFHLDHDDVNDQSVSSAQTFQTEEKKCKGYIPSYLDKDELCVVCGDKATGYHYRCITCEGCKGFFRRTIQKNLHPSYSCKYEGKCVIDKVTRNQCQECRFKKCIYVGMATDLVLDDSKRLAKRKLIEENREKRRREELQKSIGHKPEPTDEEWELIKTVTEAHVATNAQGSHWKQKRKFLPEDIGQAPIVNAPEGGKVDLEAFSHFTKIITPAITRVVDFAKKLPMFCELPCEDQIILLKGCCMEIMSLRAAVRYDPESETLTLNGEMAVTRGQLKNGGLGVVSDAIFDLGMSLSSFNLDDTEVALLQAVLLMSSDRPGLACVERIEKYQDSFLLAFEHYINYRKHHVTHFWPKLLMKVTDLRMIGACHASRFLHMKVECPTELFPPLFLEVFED
Sequence of THRA (gene 7067) (P10827 whole entry, looked up, the tested form may be a part): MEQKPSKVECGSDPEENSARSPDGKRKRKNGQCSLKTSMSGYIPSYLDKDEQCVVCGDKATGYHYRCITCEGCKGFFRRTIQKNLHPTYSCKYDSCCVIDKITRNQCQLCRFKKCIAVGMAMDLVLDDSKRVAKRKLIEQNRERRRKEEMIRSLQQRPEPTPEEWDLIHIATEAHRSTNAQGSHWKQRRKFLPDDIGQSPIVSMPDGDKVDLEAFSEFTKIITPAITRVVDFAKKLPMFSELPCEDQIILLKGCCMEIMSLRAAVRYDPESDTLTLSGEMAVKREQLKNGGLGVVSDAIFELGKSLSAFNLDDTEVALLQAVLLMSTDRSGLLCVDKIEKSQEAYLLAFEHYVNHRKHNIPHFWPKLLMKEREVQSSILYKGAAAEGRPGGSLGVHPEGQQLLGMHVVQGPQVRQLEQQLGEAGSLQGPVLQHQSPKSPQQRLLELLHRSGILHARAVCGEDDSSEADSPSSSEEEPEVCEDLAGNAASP
Sequence of Retinoic acid receptor RXR-alpha (Homo sapiens) (P19793 whole entry, looked up, the tested form may be a part): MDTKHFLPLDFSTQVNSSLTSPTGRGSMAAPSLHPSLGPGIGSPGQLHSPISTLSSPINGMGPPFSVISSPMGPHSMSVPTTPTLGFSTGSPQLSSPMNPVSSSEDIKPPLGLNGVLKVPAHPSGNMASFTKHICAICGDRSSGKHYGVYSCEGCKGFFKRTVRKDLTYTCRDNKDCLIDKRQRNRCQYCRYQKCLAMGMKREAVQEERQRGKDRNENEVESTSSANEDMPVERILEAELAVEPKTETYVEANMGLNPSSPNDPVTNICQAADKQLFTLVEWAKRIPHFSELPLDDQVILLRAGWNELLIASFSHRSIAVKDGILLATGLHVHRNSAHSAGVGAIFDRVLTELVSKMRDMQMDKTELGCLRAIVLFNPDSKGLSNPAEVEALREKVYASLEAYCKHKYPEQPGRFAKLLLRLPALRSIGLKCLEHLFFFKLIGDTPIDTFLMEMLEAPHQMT

For `COc1ccc(O)c(C(C)(C)C)c1`, the compound was called inactive in assay [1].
On to `CC(C)(c1ccccc1)c1ccc(O)cc1`, for which the call in assay [1], in assay [2], in [3], in [4], in [5] and in assay [6] was inactive. For the same compound, the outcome in [7] and in [8] was inactive.
Consider `Clc1ccc(C(c2ccccc2Cl)C(Cl)(Cl)Cl)cc1` (stereo not given), for which the AC50 in [1] is 76 µM (active).
For the compound `CO/C=C(/C(=O)OC)c1ccccc1COc1cccc(C(F)(F)F)n1`, the AC50 in assay [9] is 2.06 µM (active). Besides, the outcome (in the assay with THRA (gene 7067) [10]; with THRB (gene 7068) [11]; in [12]; with THRB (gene 7068) [13]; in assay [14]; in [15]) was inactive.
In the case of `CCC(C)(c1ccc(O)cc1)c1ccc(O)cc1`, the outcome in [2], in assay [3], in assay [4], in assay [5], in assay [6] and in assay [7] was inactive. In addition, the outcome in assay [8] was inactive.
In the case of `C[C@]12CCC(=O)C=C1CC[C@@H]1[C@@H]2CC[C@@]2(C)[C@H]1CC[C@]2(C)O`, the outcome (in [9]; with THRA (gene 7067) [10]; with THRB (gene 7068) [11]; in the assay with THRB (gene 7068) [13]; in assay [15]) was inactive.
In the case of `C[C@]12CCC(=O)C=C1CC[C@@H]1[C@@H]2CC[C@]2(C)C(=O)CC[C@@H]12`, the compound was called inactive in assay [1].
Still for that read-out and setting: with `N#Cc1ccc(N(CC(N)=O)CC(F)(F)F)cc1C(F)(F)F` the entry was “inactive”.
Same read-out and setting: the entry for `CCC(=O)O[C@H]1CC[C@H]2[C@@H]3CCC4=CC(=O)CC[C@]4(C)[C@H]3CC[C@]12C` is “inactive”.
On to `Cc1cc(O)ccc1Cl`, for which the outcome (in the assay with THRA (gene 7067) [16]; in [17]; with THRB (gene 7068) [18]; in assay [19]; in assay [20]) was inactive.
For `CC(C)(O)C(=O)Nc1ccc([N+](=O)[O-])c(C(F)(F)F)c1`, the outcome in assay [1] was inactive.
`ClC(Cl)=C(c1ccc(Cl)cc1)c1ccc(Cl)cc1`: the call in [1] was inactive.
On the same count and under the same terms, the entry for `Oc1ccc(C(c2ccc(O)cc2)(C(F)(F)F)C(F)(F)F)cc1` is “inactive”.
